Assay results reported in the supplement of paper PMC10077471.
Whole data set: some 1,900 compounds, median “excess over highest single agent (ExcessHSA) synergy score, 6x6 matrix” near -83, cut for the lowest 2% near -370. For the sample, the lowest values were picked, then their nearest neighbours and some compounds at random.

System: NCI-H446
Assay: excess over highest single agent (ExcessHSA) synergy score, 6x6 matrix; higher = less synergy (more negative = stronger synergy)
Conditions: 72 h; CellTiter-Glo viability

| SMILES | excess over highest single agent |
| --- | --- |
| CCS(=O)(=O)Nc1ccc2[nH]c(O)c(C(=Nc3ccc(CN4CCCCC4)cc3)c3ccccc3)c2c1 + Cc1sc2c(c1C)C(c1ccc(Cl)cc1)=N[C@@H](CC(=O)OC(C)(C)C)c1nnc(C)n1-2 [NCGC00250412-19] | -393 |
| C[C@@H](N)c1ccc(C(=O)Nc2ccnc3[nH]ccc23)cc1 + Cc1sc2c(c1C)C(c1ccc(Cl)cc1)=N[C@@H](CC(=O)OC(C)(C)C)c1nnc(C)n1-2 [NCGC00250412-19] | 125 |
| Cn1c2cc([S+](C)[O-])sc2c2cnn(Cc3cccc(N)c3)c(=O)c21 (configuration not stated) + Cc1sc2c(c1C)C(c1ccc(Cl)cc1)=N[C@@H](CC(=O)OC(C)(C)C)c1nnc(C)n1-2 [NCGC00250412-19] | -110 |
| COC1=C(OC)C(=O)C(C/C=C(\C)CC/C=C(\C)CC/C=C(\C)CC/C=C(\C)CC/C=C(\C)CC/C=C(\C)CC/C=C(\C)CC/C=C(\C)CC/C=C(\C)CCC=C(C)C)=C(C)C1=O + Cc1sc2c(c1C)C(c1ccc(Cl)cc1)=N[C@@H](CC(=O)OC(C)(C)C)c1nnc(C)n1-2 [NCGC00250412-19] | -97.2 |
| CNC(=O)c1c(-c2ccc(F)cc2)oc2cc(N(CCO)S(C)(=O)=O)c(C3CC3)cc12 + Cc1sc2c(c1C)C(c1ccc(Cl)cc1)=N[C@@H](CC(=O)OC(C)(C)C)c1nnc(C)n1-2 [NCGC00250412-19] | -113 |
| O=C(Nc1cccc(Nc2ncc(Br)c(NCCc3cnc[nH]3)n2)c1)N1CCCC1 + Cc1sc2c(c1C)C(c1ccc(Cl)cc1)=N[C@@H](CC(=O)OC(C)(C)C)c1nnc(C)n1-2 [NCGC00250412-19] | -166 |
| CC(=O)Nc1sc2c(c1-c1nc3ccccc3s1)CNC2 + Cc1sc2c(c1C)C(c1ccc(Cl)cc1)=N[C@@H](CC(=O)OC(C)(C)C)c1nnc(C)n1-2 [NCGC00250412-19] | 354 |
| CN1c2ccccc2C(=O)N2CCc3c([nH]c4ccccc34)[C@@H]21 + Cc1sc2c(c1C)C(c1ccc(Cl)cc1)=N[C@@H](CC(=O)OC(C)(C)C)c1nnc(C)n1-2 [NCGC00250412-19] | -226 |
| CN(c1ncccc1CNc1nc(Nc2ccc3c(c2)CC(=O)N3)ncc1C(F)(F)F)S(C)(=O)=O + Cc1sc2c(c1C)C(c1ccc(Cl)cc1)=N[C@@H](CC(=O)OC(C)(C)C)c1nnc(C)n1-2 [NCGC00250412-19] | -151 |
| C/C=C1\NC(=O)[C@H]2CSSCC/C=C/[C@H](CC(=O)N[C@H](C(C)C)C(=O)N2)OC(=O)[C@H](C(C)C)NC1=O + Cc1sc2c(c1C)C(c1ccc(Cl)cc1)=N[C@@H](CC(=O)OC(C)(C)C)c1nnc(C)n1-2 [NCGC00250412-19] | -38.7 |
| Oc1ccc(-c2ccc(-c3cc(Nc4cccc(CNC5CC5)c4)n[nH]3)cc2)c(O)c1 + Cc1sc2c(c1C)C(c1ccc(Cl)cc1)=N[C@@H](CC(=O)OC(C)(C)C)c1nnc(C)n1-2 [NCGC00250412-19] | 79.8 |
| N#CN=C(NCCCCCCOc1ccc(Cl)cc1)Nc1ccncc1 + Cc1sc2c(c1C)C(c1ccc(Cl)cc1)=N[C@@H](CC(=O)OC(C)(C)C)c1nnc(C)n1-2 [NCGC00250412-19] | -32.9 |
| Cc1c(CN2CCN(S(C)(=O)=O)CC2)sc2c(N3CCOCC3)nc(-c3cnc(N)nc3)nc12 + Cc1sc2c(c1C)C(c1ccc(Cl)cc1)=N[C@@H](CC(=O)OC(C)(C)C)c1nnc(C)n1-2 [NCGC00250412-19] | -334 |
| CO[C@H]1[C@H](O)[C@@H](O)[C@H](n2c3c(Cl)cccc3c3c4c(c5c6cccc(Cl)c6[nH]c5c32)C(=O)NC4=O)O[C@@H]1CO + Cc1sc2c(c1C)C(c1ccc(Cl)cc1)=N[C@@H](CC(=O)OC(C)(C)C)c1nnc(C)n1-2 [NCGC00250412-19] | -234 |
| Cc1nc(Nc2n[nH]c3c2CN(C(=O)N[C@H](CN(C)C)c2ccccc2)C3(C)C)c2sccc2n1 + Cc1sc2c(c1C)C(c1ccc(Cl)cc1)=N[C@@H](CC(=O)OC(C)(C)C)c1nnc(C)n1-2 [NCGC00250412-19] | -503 |
| Cc1ccc(-c2ncn(-c3ccc(Nc4nccc(-c5cccc(N6CCOCC6)c5)n4)cc3)n2)cn1 + Cc1sc2c(c1C)C(c1ccc(Cl)cc1)=N[C@@H](CC(=O)OC(C)(C)C)c1nnc(C)n1-2 [NCGC00250412-19] | -78.7 |
| CNC(=O)c1ccc2c(C(=Nc3cccc(CN(C)C)c3)c3ccccc3)c(O)[nH]c2c1 + Cc1sc2c(c1C)C(c1ccc(Cl)cc1)=N[C@@H](CC(=O)OC(C)(C)C)c1nnc(C)n1-2 [NCGC00250412-19] | 93.9 |
| COC(=O)c1ccc2c(C(=Nc3ccc(N(C)C(=O)CN4CCN(C)CC4)cc3)c3ccccc3)c(O)[nH]c2c1 + Cc1sc2c(c1C)C(c1ccc(Cl)cc1)=N[C@@H](CC(=O)OC(C)(C)C)c1nnc(C)n1-2 [NCGC00250412-19] | -229 |
| CC(C)(O)c1cc2nc(-c3cnc(N)nc3)nc(N3CCOCC3)c2s1 + Cc1sc2c(c1C)C(c1ccc(Cl)cc1)=N[C@@H](CC(=O)OC(C)(C)C)c1nnc(C)n1-2 [NCGC00250412-19] | -253 |

| SMILES | excess over highest single agent |
| --- | --- |
| O=C1NC(=O)/C(=C/c2cccc(C(F)(F)F)c2)S1 + Cc1sc2c(c1C)C(c1ccc(Cl)cc1)=N[C@@H](CC(=O)OC(C)(C)C)c1nnc(C)n1-2 [NCGC00250412-19] | 75.6 |
| Cc1c(CN2CCN(C(=O)[C@H](C)O)CC2)sc2c(N3CCOCC3)nc(-c3cnc(N)nc3)nc12 + Cc1sc2c(c1C)C(c1ccc(Cl)cc1)=N[C@@H](CC(=O)OC(C)(C)C)c1nnc(C)n1-2 [NCGC00250412-19] | -434 |
| Clc1cccc(-n2nnnc2NCc2ccccc2Oc2ccccn2)c1Cl + Cc1sc2c(c1C)C(c1ccc(Cl)cc1)=N[C@@H](CC(=O)OC(C)(C)C)c1nnc(C)n1-2 [NCGC00250412-19] | -103 |
| Cn1cc(C2=C(c3c4n(c5ccccc35)CCC(CN)C4)C(=O)NC2=O)c2ccccc21 (configuration not stated) + Cc1sc2c(c1C)C(c1ccc(Cl)cc1)=N[C@@H](CC(=O)OC(C)(C)C)c1nnc(C)n1-2 [NCGC00250412-19] | -42.8 |
| C[C@H](Cc1ccc(O)c(O)c1)[C@@H](C)Cc1ccc(O)c(O)c1 + Cc1sc2c(c1C)C(c1ccc(Cl)cc1)=N[C@@H](CC(=O)OC(C)(C)C)c1nnc(C)n1-2 [NCGC00250412-19] | -373 |
| CS(=O)(=O)c1cccc(CNc2nc(Nc3ccc4c(c3)CCC(=O)N4)ncc2C(F)(F)F)c1 + Cc1sc2c(c1C)C(c1ccc(Cl)cc1)=N[C@@H](CC(=O)OC(C)(C)C)c1nnc(C)n1-2 [NCGC00250412-19] | 58.6 |
| CC(=O)NCC(=O)N1[C@@H]2CC[C@H]1c1ccc(Nc3ncc(C(F)(F)F)c(NC4CCC4)n3)cc12 + Cc1sc2c(c1C)C(c1ccc(Cl)cc1)=N[C@@H](CC(=O)OC(C)(C)C)c1nnc(C)n1-2 [NCGC00250412-19] | -534 |
| CN[C@H]1CCc2cc(OC)c(OC)c(OC)c2-c2ccc(OC)c(=O)cc21 + Cc1sc2c(c1C)C(c1ccc(Cl)cc1)=N[C@@H](CC(=O)OC(C)(C)C)c1nnc(C)n1-2 [NCGC00250412-19] | -167 |
| COc1cccc2nc(-c3cccs3)nc(NN3C(=O)C=C(C)C3=O)c12 + Cc1sc2c(c1C)C(c1ccc(Cl)cc1)=N[C@@H](CC(=O)OC(C)(C)C)c1nnc(C)n1-2 [NCGC00250412-19] | -408 |
| CN(CC(=O)N(Cc1ccc(C2CCCCC2)cc1)c1ccc(C(=O)O)c(O)c1)S(=O)(=O)c1c(F)c(F)c(F)c(F)c1F + Cc1sc2c(c1C)C(c1ccc(Cl)cc1)=N[C@@H](CC(=O)OC(C)(C)C)c1nnc(C)n1-2 [NCGC00250412-19] | -91.4 |
| COc1cc(C(C)C)c(Oc2cnc(NC(CO)CO)nc2N)cc1I + Cc1sc2c(c1C)C(c1ccc(Cl)cc1)=N[C@@H](CC(=O)OC(C)(C)C)c1nnc(C)n1-2 [NCGC00250412-19] | -119 |
| COc1cc(OC)c(NC(=O)Nc2cc(C)on2)cc1Cl + Cc1sc2c(c1C)C(c1ccc(Cl)cc1)=N[C@@H](CC(=O)OC(C)(C)C)c1nnc(C)n1-2 [NCGC00250412-19] | -142 |
| COc1ccc(-c2ccc3ncc4c(c3c2)n(-c2ccc(N3CCNCC3)c(C(F)(F)F)c2)c(=O)n4C)cn1 + Cc1sc2c(c1C)C(c1ccc(Cl)cc1)=N[C@@H](CC(=O)OC(C)(C)C)c1nnc(C)n1-2 [NCGC00250412-19] | -20.2 |
| O=C(O)C(O)Cc1ccc(O)c(O)c1 (configuration not stated) + Cc1sc2c(c1C)C(c1ccc(Cl)cc1)=N[C@@H](CC(=O)OC(C)(C)C)c1nnc(C)n1-2 [NCGC00250412-19] | -9.7 |
| C/C=C(/C)C(=O)O[C@H]1C(C)=C[C@]23C(=O)[C@@H](C=C(CO)[C@@H](O)[C@]12O)[C@H]1[C@@H](C[C@H]3C)C1(C)C + Cc1sc2c(c1C)C(c1ccc(Cl)cc1)=N[C@@H](CC(=O)OC(C)(C)C)c1nnc(C)n1-2 [NCGC00250412-19] | 104 |
| Cc1cnc(Nc2cccc(CN3CCOCC3)c2)nc1Nc1cccc(S(=O)(=O)NC(C)(C)C)c1 + Cc1sc2c(c1C)C(c1ccc(Cl)cc1)=N[C@@H](CC(=O)OC(C)(C)C)c1nnc(C)n1-2 [NCGC00250412-19] | 108 |
| N[C@@H](Cc1ccc(O)c(O)c1)C(=O)O + Cc1sc2c(c1C)C(c1ccc(Cl)cc1)=N[C@@H](CC(=O)OC(C)(C)C)c1nnc(C)n1-2 [NCGC00250412-19] | 57.6 |
| OCc1ccc(-c2ccc(-c3ccc(CO)s3)o2)s1 + Cc1sc2c(c1C)C(c1ccc(Cl)cc1)=N[C@@H](CC(=O)OC(C)(C)C)c1nnc(C)n1-2 [NCGC00250412-19] | 33.9 |
